Our source for the activity change, negative = inhibition values is PubChem BioAssay AID504652 (National Center for Advancing Translational Sciences (NCATS), 2011).

Several values for one entry are separate records, joined by “and”; a condition that tells them apart may be missing. Equal values may be shown once. Hit rate of the full screen: of about 360,000 compounds, about 11,000 (3.1%) were called active. The sample holds actives, similar compounds and a random draw of the others, so the mix is not that of the screen. Rule as the data show it: active = activity change below about -30%; inactive = the rest.
% is scaled to controls: 0 for no effect and ±100 for the full control effect.

For the assay, the target named is D(1A) dopamine receptor (Homo sapiens) (UniProt P21728). In words: Antagonist of Human D 1 Dopamine Receptor: qHTS. As to conditions: HEK293 TREx D1 cells, calcium flux, dopamine EC80; at 10 µM; stronger effect = lower value. The essentials: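 Allosteric or orthosteric antagonism assessed as attenuation of the calcium response to EC80 dopamine, added 180 s after compound, in induced HEK293 Trex D1 cells loaded with no-wash calcium dye.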
D(1A) dopamine receptor (Homo sapiens), sequence (P21728 whole entry, looked up): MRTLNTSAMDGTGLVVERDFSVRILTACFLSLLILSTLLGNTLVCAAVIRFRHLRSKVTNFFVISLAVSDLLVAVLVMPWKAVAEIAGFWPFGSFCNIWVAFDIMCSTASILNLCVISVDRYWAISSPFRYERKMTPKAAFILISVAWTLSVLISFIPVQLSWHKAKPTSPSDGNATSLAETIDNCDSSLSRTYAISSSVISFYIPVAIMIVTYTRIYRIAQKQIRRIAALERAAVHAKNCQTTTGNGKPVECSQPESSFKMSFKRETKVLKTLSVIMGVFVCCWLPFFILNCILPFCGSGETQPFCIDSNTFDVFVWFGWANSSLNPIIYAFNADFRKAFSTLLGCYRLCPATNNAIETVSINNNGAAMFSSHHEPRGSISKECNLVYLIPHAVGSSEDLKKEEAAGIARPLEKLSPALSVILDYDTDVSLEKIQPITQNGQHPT
In the case of `CC(C)CC(=O)N=C1SC2CS(=O)(=O)CC2N1CCc1ccccc1` (centres undefined), the activity change, negative = inhibition was 4.43% (inactive). The value for `CCOC(=O)c1ccc(N2C(=O)c3n[nH]c(C)c3C2c2ccc(O)c(OC)c2)cc1` (centres undefined) was -4.29% (inactive); that for `CCOc1cccc2c1N[C@@H](c1ccc(C(=O)O)cc1)[C@H]1CC=C[C@@H]21` was -19.7% (inactive).

Consider `COc1cccc(C(c2c(O)cc(C)n(Cc3ccco3)c2=O)N2CCN(c3ccccc3)CC2)c1` (centres undefined), for which the activity change, negative = inhibition was 4.67% (inactive).

Regarding `O=[N+]([O-])c1cc(S(=O)(=O)CCCN2CCOCC2)ccc1F`, the activity change, negative = inhibition was -12.6% (inactive). The value for `Cc1cccc(Cn2c(SCc3ccc(C(=O)N4CCC(C)CC4)cc3)nc3ccncc32)c1` was -18.5% (inactive); that for `O=C(CSc1nnc(-c2ccc(NS(=O)(=O)c3ccccc3)cc2)o1)NCC1CCCO1` (centres undefined) was -3.8% (inactive); that for `CC(=O)Nc1cc(C(=O)NCc2ccc(F)cc2)ccc1Sc1ccc(F)cc1` was 3.13% (inactive). The value for `O=C(Nc1ccccc1)C1CCN(C(=O)c2ccc(Br)cc2)CC1` was -21.4% (inactive); that for `Cc1ccc(C)c(S(=O)(=O)N2CC(=O)Nc3ccccc32)c1` was -34.4% (active); that for `COc1cc(OC)cc(C(=O)NCCSCc2ccco2)c1` was 4.54% (inactive). The value for `CCOC(=O)CNC(=O)c1cc2c(=O)n3cccc(C)c3nc2s1` was 0.697% (inactive); that for `Oc1ccc(Cl)cc1C1C=C(c2ccc3c(c2)OCO3)NC(c2c(F)cccc2Cl)N1` (centres undefined) was -6.98% (inactive); that for `COCCCNC(=S)N1CCCC(c2nc3cc(C)c(C)cc3[nH]2)C1` (centres undefined) was -12% (inactive). As to `CCN(CCn1cccn1)Cc1nc(-c2ccc(C(=O)OC)cc2)no1`, the activity change, negative = inhibition was -44.5% (active). The value for `CCCS(=O)(=O)Nc1cccc(-c2cn3ccsc3n2)c1` was -4.71% (inactive); that for `O=C(Nc1ccc(S(=O)(=O)N2CCCCC2)cc1)C1CCN(C(=O)c2ccc(F)cc2)CC1` was -10.9% (inactive); that for `Cc1c(C(=O)CN2CCOCC2)[nH]c2ccccc12` was -9.55% (inactive). For the molecule `CCOC(=O)c1ccc(NC(=O)c2ncn(-c3ccccc3)n2)cc1`, the activity change, negative = inhibition was -18.3% (inactive).

For `COc1cccc(NC(=S)C(C#N)=C2N(C)c3ccccc3N2C)c1`, the activity change, negative = inhibition was 0.557% (inactive). The value for `CC1CCN(c2ccc(S(=O)(=O)Nc3cc(C(=O)O)cc(C(=O)O)c3)cc2[N+](=O)[O-])CC1` was 21.6% (inactive); that for `COc1cccc(CNS(=O)(=O)c2ccc3c(c2)CC(C)N3C(C)=O)c1` (centres undefined) was -35% (active); that for `COc1cc(NS(=O)(=O)c2ccc(NC(=O)CN3C(=O)c4ccccc4C3=O)cc2)ncn1` was 11.7% (inactive).

Regarding `O=C(NC(=O)c1cc(OCC(F)(F)F)ccc1OCC(F)(F)F)Nc1ccccc1`, the activity change, negative = inhibition is -35% (active). The value for `CC(=O)c1sc(N2C(=O)c3oc4ccccc4c(=O)c3C2c2ccc(C)cc2)nc1C` (centres undefined) was 1.92% (inactive).

In the case of `COc1ccc(C2Sc3ccccc3NC3=C2C(=O)c2ccccc23)c(OC)c1OC` (centres undefined), the activity change, negative = inhibition was -5.17% (inactive).

Take `CCc1ccc(CNCc2c(C(=O)O)n(Cc3ccc(F)cc3Cl)c3cc(OC)ccc23)cc1`: the activity change, negative = inhibition is 6.05% (inactive).

Turning to `COc1cc(Cl)ccc1OCc1cc(C(=O)N(C)CCc2c(C)n[nH]c2C)no1`, the activity change, negative = inhibition is -50% (active). For `CCCCN(CC)CCCNC(=O)c1nn(C)c2c1CS(=O)(=O)c1ccccc1-2`, the activity change, negative = inhibition was 4.54% (inactive).

As to `c1ccc(-c2ccccc2OCCN2CCCCC2)cc1`, the activity change, negative = inhibition is 8.41% (inactive). For `O=C(NCCOc1cccnc1)c1ccc(OC2CCN(Cc3ccccn3)CC2)cc1`, the activity change, negative = inhibition was -0.574% (inactive). The value for `CCC(NC(=O)c1cc(COc2ccc(F)c(F)c2)on1)c1ccncc1` (centres undefined) was -27.1% (inactive); that for `COc1ccccc1CNS(=O)(=O)c1cc(Br)cc2c1N(C(C)=O)C(C)C2` (centres undefined) was 7.16% (inactive); that for `O=C(CCc1nc(CN2CCN(S(=O)(=O)c3ccc(Cl)cc3)CC2)no1)N1CCCCC1` was -4.7% (inactive). `CCOC(=O)C1CCCN(C(=O)c2ccc3c(c2)sc2nc(-c4ccc(CC)cc4)cn23)C1` (centres undefined): the activity change, negative = inhibition is -33% (active).

For the molecule `Cc1ccc(S(=O)(=O)c2c(Nc3cccc(Cl)c3)sc(C(=O)c3ccc4c(c3)OCO4)c2N)cc1`, the activity change, negative = inhibition is -41.6% (active).

As for `Cc1ccc(CN(C(=O)c2ccccc2[N+](=O)[O-])c2ccccn2)cc1`, the activity change, negative = inhibition is -7.2% (inactive). The value for `CCCCC(CC)CNC(=O)C1CCN(S(=O)(=O)c2cccc3nsnc23)CC1` (centres undefined) was 5.74% (inactive); that for `CCNS(=O)(=O)c1cc(-c2nnc(Nc3cccc(C(F)(F)F)c3)c3ccccc23)ccc1C` was -6.09% (inactive); that for `Cn1c(=O)c2c(nc(SCC(=O)Nc3ccc(F)cc3)n2Cc2ccccc2)n(C)c1=O` was 6.42% (inactive). The value for `OCCn1c(-c2ccccc2)csc1=Nc1ccccc1` was -45.5% (active); that for `CCOc1ccc(N(Cc2ccccc2)C(=O)c2nc(S(C)(=O)=O)ncc2Cl)cc1` was -4.67% (inactive). The value for `O=C(Nc1ccc(Oc2ccccc2)cc1)C1CCN(S(=O)(=O)c2ccc(Cl)cc2)CC1` was -14.4% (inactive); that for `COCCCNCCOCCOc1ccc(Cl)cc1Br` was -34.7% (active); that for `O=C(CSc1oc(-c2ccco2)nc1S(=O)(=O)c1ccccc1)c1ccc(Cl)cc1` was -17.4% (inactive).

Take `Cc1ccc(C(=O)Nc2ccc(OCc3cc(=O)n4c5c(sc4n3)CCCC5)cc2)cc1`: the activity change, negative = inhibition was -13.4% (inactive). The value for `COc1ccc(NC(=O)CCC(=O)Nc2nnc(C3CCCCC3)s2)cc1` was 5.47% (inactive); that for `CC(=O)[C@@]12O[C@@H]1C[C@H]1[C@@H]3CC[C@H]4C[C@@H](O)CC[C@]4(C)[C@H]3CC[C@@]12C` was -34.5% (active). The value for `CCOc1ccccc1OCCCNCc1ccccc1` was -23.9% (inactive); that for `CCOC(=O)N1CCN(S(=O)(=O)N2CCCC(C(=O)NCCCN3CCC(C)CC3)C2)CC1` (centres undefined) was 2.88% (inactive); that for `Cn1c(CC(=O)NNC(=O)c2ccccc2F)nc2ccccc21` was -11.4% (inactive).

Consider `COc1cc(C(=O)N2CCN(C/C=C/c3ccccc3)CC2)cc(OC)c1C`, for which the activity change, negative = inhibition is 6.67% (inactive).

For `CCOc1ccc(N(CC(=O)NC2CCCCCC2)S(=O)(=O)c2c(C)[nH]c(=O)[nH]c2=O)cc1`, the activity change, negative = inhibition was 7.77% (inactive). The value for `O=C(CSc1ccccc1)Nc1cccc(S(=O)(=O)N2CCCCC2)c1` was -39.5% (active); that for `O=C(Nc1ccccc1)c1nnsc1S(=O)(=O)c1ccc(Cl)cc1` was -31.4% (active). The value for `COc1ccc(-c2c(C)c3ccc(O)c(CN4CCCC4)c3oc2=O)cc1OC` was 3.24% (inactive); that for `COc1ccc(CNS(=O)(=O)c2cc3c4c(c2)CCN4C(=O)CC3)cc1` was -7.89% (inactive) and -23.2% (inactive); that for `COc1ccc(-n2nc3c(c2NC(=O)Cc2cccc(C)c2)CS(=O)C3)cc1` (centres undefined) was -10.2% (inactive). The value for `COc1ccccc1-c1noc(-c2ccc(NCc3ccccc3)c([N+](=O)[O-])c2)n1` was 4.22% (inactive).
